# Publication PMC5540273 (PLoS ONE, 2017)
# Like-named read-outs stand apart in the source and are kept apart here.
# Assays:
# Settings in all cases: n = 1
# [1] = test system: TTK
# [2] = test system: TXK
# [3] = test system: TYK2(JH1domain-catalytic)
# [4] = test system: TYK2(JH2domain-pseudokinase)
# [5] = test system: TYRO3
# [6] = test system: ULK1
# [7] = test system: ULK2
# [8] = test system: ULK3
# [9] = test system: T1, VEGFR2
# T1 construct: gene KDR
# [10] = test system: T2, VPS34
# T2 construct: gene PIK3C3
# [11] = test system: VRK2
# [12] = test system: WEE1
# [13] = test system: WEE2
# [14] = test system: WNK1
# [15] = test system: WNK2
# [16] = test system: WNK3
# [17] = test system: WNK4
# [18] = test system: T3, YANK1
# T3 construct: gene STK32A
# [19] = test system: T4, YANK2
# T4 construct: gene STK32B
# [20] = test system: T5, YANK3
# T5 construct: gene STK32C
# [21] = concentration: 1 μM, replicates: in singlicate
# 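Note: KINOMEscan kinase panel screen.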
smiles,measurement,setting,value
Cc1cccc(-c2nc(C)cc(Nc3ccncc3)n2)n1 [GSK257997],%Inh,[1]; [21],0%
same,%Inh,[2]; [21],0%
same,%Inh,[3]; [21],0%
same,%Inh,[4]; [21],15%
same,%Inh,[5]; [21],21%
same,%Inh,[6]; [21],0%
same,%Inh,[7]; [21],0%
same,%Inh,[8]; [21],6%
same,%Inh,[9]; [21],0%
same,%Inh,[10]; [21],11%
same,%Inh,[11]; [21],0%
same,%Inh,[12]; [21],9%
same,%Inh,[13]; [21],2%
same,%Inh,[14]; [21],6%
same,%Inh,[15]; [21],6%
same,%Inh,[16]; [21],6%
same,%Inh,[17]; [21],0%
same,%Inh,[18]; [21],10%
same,%Inh,[19]; [21],0%
same,%Inh,[20]; [21],5%
O=C(Nc1ccccc1)Nc1cccc(Oc2ccc3nccn3n2)c1,%Inh,[1]; [21],0%
same,%Inh,[2]; [21],0%
same,%Inh,[3]; [21],14%
same,%Inh,[4]; [21],1%
same,%Inh,[5]; [21],11%
same,%Inh,[6]; [21],0%
same,%Inh,[7]; [21],0%
same,%Inh,[8]; [21],0%
same,%Inh,[10]; [21],0%
same,%Inh,[11]; [21],0%
same,%Inh,[12]; [21],0%
same,%Inh,[13]; [21],41%
same,%Inh,[14]; [21],0%
same,%Inh,[15]; [21],0%
same,%Inh,[16]; [21],0%
same,%Inh,[17]; [21],17%
same,%Inh,[18]; [21],0%
same,%Inh,[19]; [21],29%
same,%Inh,[20]; [21],0%
COc1ccccc1-c1ccc2c(NC(=O)C3CC3)n[nH]c2n1 [SB-711239],%Inh,[1]; [21],21%
same,%Inh,[2]; [21],0%
same,%Inh,[3]; [21],0%
same,%Inh,[4]; [21],18%
same,%Inh,[5]; [21],0%
same,%Inh,[6]; [21],63%
same,%Inh,[7]; [21],0%
same,%Inh,[8]; [21],100%
same,%Inh,[9]; [21],0%
same,%Inh,[10]; [21],15%
same,%Inh,[11]; [21],21%
same,%Inh,[12]; [21],8%
same,%Inh,[13]; [21],5%
same,%Inh,[14]; [21],7%
same,%Inh,[15]; [21],0%
same,%Inh,[16]; [21],37%
same,%Inh,[17]; [21],0%
same,%Inh,[18]; [21],15%
same,%Inh,[19]; [21],0%
same,%Inh,[20]; [21],20%
Cc1ccc(NC(=O)Nc2cccc(C(F)(F)F)c2)cc1 [GSK955403],%Inh,[1]; 1 µM,19%
same,%Inh,[2]; 1 µM,38%
same,%Inh,[3]; 1 µM,24%
same,%Inh,[4]; 1 µM,0%
same,%Inh,[5]; 1 µM,16%
same,%Inh,[6]; 1 µM,0%
same,%Inh,[7]; 1 µM,6%
same,%Inh,[8]; 1 µM,0%
same,%Inh,[9]; 1 µM,0%
same,%Inh,[10]; 1 µM,0%
same,%Inh,[11]; 1 µM,0%
same,%Inh,[12]; 1 µM,3%
same,%Inh,[13]; 1 µM,0%
same,%Inh,[14]; 1 µM,0%
same,%Inh,[15]; 1 µM,0%
same,%Inh,[16]; 1 µM,0%
same,%Inh,[17]; 1 µM,0%
same,%Inh,[18]; 1 µM,0%
same,%Inh,[19]; 1 µM,0%
same,%Inh,[20]; 1 µM,0%
Cc1cccc(-c2cc(Nc3ccncc3)c3ccccc3n2)n1 [GSK223675],%Inh,[1]; [21],0%
same,%Inh,[2]; [21],87%
same,%Inh,[3]; [21],0%
same,%Inh,[4]; [21],22%
same,%Inh,[5]; [21],0%
same,%Inh,[6]; [21],13%
same,%Inh,[7]; [21],0%
same,%Inh,[8]; [21],6%
same,%Inh,[9]; [21],15%
same,%Inh,[10]; [21],0%
same,%Inh,[11]; [21],0%
same,%Inh,[12]; [21],20%
same,%Inh,[13]; [21],0%
same,%Inh,[14]; [21],4%
same,%Inh,[15]; [21],0%
same,%Inh,[16]; [21],1%
same,%Inh,[17]; [21],0%
same,%Inh,[18]; [21],2%
same,%Inh,[19]; [21],0%
same,%Inh,[20]; [21],0%
